PubChem BioAssay (Tox21)
Records with an inconclusive call do not appear. Active and inactive are the calls of the source. Unless noted, the call rests on the fitted dose curve; in most records, active means well fitted curve in the direction sought with a large enough effect in the repeat runs; inconclusive means weak or mixed curves; inactive means no such curve, though single readings can be large; an effect the other way counts as inactive or inconclusive. Non-standard residues stand in square brackets, D forms with d. Residues, ends and D or L forms follow the SMILES beside them. *: point of attachment. Sta = CC(C)C[C@H](N)[C@@H](O)CC(=O)O; Isovaleryl = CC(C)CC(=O)*

Legend:
[1] = target: Thyrotropin receptor (Homo sapiens) (UniProt P16473); experiment: qHTS assay to identify small molecule antagonists of the thyroid stimulating hormone receptor (TSHR) signaling pathway (AID 1259385; calls by dose curve; further: nearly all actives have a fitted effect of over 20% in size)
Thyrotropin receptor (Homo sapiens), sequence (P16473 whole entry, looked up): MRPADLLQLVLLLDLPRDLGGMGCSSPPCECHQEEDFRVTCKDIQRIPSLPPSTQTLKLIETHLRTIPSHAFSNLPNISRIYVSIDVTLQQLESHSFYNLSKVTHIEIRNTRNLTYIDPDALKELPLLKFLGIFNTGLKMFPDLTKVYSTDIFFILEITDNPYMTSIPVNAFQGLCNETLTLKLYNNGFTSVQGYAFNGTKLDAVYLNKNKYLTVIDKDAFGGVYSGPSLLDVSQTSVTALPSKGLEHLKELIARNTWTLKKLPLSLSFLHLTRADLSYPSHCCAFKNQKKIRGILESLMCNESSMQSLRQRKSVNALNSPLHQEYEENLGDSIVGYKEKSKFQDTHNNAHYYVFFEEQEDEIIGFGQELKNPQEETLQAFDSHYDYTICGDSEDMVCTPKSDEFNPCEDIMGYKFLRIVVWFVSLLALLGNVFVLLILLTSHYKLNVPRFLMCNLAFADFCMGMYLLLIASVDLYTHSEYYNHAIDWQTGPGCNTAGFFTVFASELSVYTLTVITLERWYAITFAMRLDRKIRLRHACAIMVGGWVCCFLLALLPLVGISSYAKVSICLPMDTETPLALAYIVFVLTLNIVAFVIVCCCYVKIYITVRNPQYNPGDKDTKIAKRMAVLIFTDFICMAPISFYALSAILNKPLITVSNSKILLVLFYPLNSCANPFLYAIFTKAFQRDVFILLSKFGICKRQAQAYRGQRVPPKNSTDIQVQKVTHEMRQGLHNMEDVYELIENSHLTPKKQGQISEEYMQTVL
Method in brief: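 Antagonist mode: compound-treated TSHR-expressing HEK293 cells were stimulated with 1.5 ng/mL TSH (final) in presence of Ro20-1724 for 30 min at RT. HTRF cAMP detection after 1 h; each compound tested at 15 concentrations, triplicate.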

[2] = target: Progesterone receptor (Homo sapiens) (UniProt P06401); experiment: qHTS assay to identify small molecule agonists of the progesterone receptor (PR) signaling pathway (AID 1346784; calls by dose curve; further: nearly all actives have a fitted effect of over 30% in size)
Progesterone receptor (Homo sapiens), sequence (P06401 whole entry, looked up): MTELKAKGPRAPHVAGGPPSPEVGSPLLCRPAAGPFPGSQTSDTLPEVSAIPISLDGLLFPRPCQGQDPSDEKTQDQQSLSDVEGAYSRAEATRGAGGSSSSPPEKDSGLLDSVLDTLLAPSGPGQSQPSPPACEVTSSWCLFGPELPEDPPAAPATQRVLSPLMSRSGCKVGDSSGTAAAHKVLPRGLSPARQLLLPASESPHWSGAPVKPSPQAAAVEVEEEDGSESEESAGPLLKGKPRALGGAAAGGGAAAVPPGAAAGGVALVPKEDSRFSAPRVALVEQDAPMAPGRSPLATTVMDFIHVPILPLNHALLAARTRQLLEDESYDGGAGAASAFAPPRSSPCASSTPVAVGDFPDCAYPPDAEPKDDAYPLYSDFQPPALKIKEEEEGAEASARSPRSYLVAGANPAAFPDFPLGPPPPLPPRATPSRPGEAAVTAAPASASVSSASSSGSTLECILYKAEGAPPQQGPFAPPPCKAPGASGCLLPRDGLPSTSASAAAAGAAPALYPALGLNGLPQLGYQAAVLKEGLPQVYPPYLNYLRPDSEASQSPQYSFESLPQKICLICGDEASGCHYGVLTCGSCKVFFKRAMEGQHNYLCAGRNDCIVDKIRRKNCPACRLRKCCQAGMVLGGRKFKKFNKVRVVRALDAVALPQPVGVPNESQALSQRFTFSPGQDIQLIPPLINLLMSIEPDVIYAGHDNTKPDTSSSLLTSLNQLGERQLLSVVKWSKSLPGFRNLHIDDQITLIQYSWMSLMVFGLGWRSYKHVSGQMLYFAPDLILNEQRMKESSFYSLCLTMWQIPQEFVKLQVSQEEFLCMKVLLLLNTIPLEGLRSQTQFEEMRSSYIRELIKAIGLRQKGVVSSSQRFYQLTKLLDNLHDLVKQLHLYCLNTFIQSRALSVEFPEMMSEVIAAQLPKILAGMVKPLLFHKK
Method in brief: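 Fluorescence from LiveBLAzer B/G FRET substrate cleavage (2 hr, RT) reported PR activation in PR-UAS-bla HEK 293T cells treated 16 hr at 37C/5% CO2 with compounds; medium contained 2% charcoal-stripped FBS.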

[3] = target: Progesterone receptor (Homo sapiens) (UniProt P06401); experiment: qHTS assay to identify small molecule antagonists of the progesterone receptor (PR) signaling pathway (AID 1346795; active means well fitted inhibition curve with a large enough effect in the signal ratio in the repeat runs, not every such curve was filed as active; the % refers to the signal ratio; further: potency means the concentration at half of the fitted maximal effect)
Method in brief: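 Fluorescence intensity measured 2 hr after adding beta-lactamase FRET substrate to PR-UAS-bla HEK293T cells that had been co-treated 16 hr with compound and 1 nM R5020 (final concentration) in 2% charcoal-stripped FBS.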

[4] = qHTS assay to identify small molecule antagonists of the progesterone receptor (PR) signaling pathway - cell viability counter screen (AID 1346798); further: series mostly up to about 92 µM; nearly all actives have a fitted effect of over 50% in size
Method in brief: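 CellTiter-Glo luminescence; PR-UAS-bla HEK293T, 3,000 cells/well; compound + R5020, 16 hr, 37C/5% CO2; 30 min RT before read.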

[5] = qHTS assay to identify small molecule antagonists of the TGF-beta/Smad signaling pathway - cell viability counter screen (AID 1346824); further: nearly all actives have a fitted effect of over 50% in size
Method in brief: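 Cytotoxicity counter-screen run in the same wells as the beta-lactamase Smad reporter read: CellTiter-Glo luminescence after 30 min at room temperature. HEK 293T SBE-bla cells had 5 hr compound exposure at 37 C with TGF-beta1 (0.25 ng/mL stock).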

[6] = qHTS assay to identify small molecule agonists of the TGF-beta/Smad signaling pathway - cell viability counter screen (AID 1346829); further: top concentration of the series differs between compounds; nearly all actives have a fitted effect of over 45% in size
Method in brief: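 HEK 293T SBE-bla line, 5 hr compound exposure at 37 C, multiplexed CellTiter-Glo viability read by luminescence.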

[7] = qHTS assay to identify small molecule agonists of the TGF-beta/Smad signaling pathway (AID 1346859; active means well fitted activation curve with a large enough effect in the signal ratio in the repeat runs, not every such curve was filed as active; the % refers to the signal ratio; further: series mostly up to about 77 µM)
Method in brief: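 After overnight seeding, SBE-bla HEK 293T cells are dosed with compounds in DMSO and kept 5 hr at 37 C, 5% CO2. LiveBLAzer-type FRET substrate is then applied for 2 hr at room temperature.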

[8] = target: Thyrotropin-releasing hormone receptor (Homo sapiens) (UniProt P34981); experiment: qHTS assay to identify small molecule antagonists of the thyrotropin-releasing hormone receptor (TRHR) signaling pathway (AID 1346877; active means well fitted inhibition curve with a large enough effect in the repeat runs, not every such curve was filed as active; further: series mostly up to about 51 µM)
Thyrotropin-releasing hormone receptor (Homo sapiens), sequence (P34981 whole entry, looked up): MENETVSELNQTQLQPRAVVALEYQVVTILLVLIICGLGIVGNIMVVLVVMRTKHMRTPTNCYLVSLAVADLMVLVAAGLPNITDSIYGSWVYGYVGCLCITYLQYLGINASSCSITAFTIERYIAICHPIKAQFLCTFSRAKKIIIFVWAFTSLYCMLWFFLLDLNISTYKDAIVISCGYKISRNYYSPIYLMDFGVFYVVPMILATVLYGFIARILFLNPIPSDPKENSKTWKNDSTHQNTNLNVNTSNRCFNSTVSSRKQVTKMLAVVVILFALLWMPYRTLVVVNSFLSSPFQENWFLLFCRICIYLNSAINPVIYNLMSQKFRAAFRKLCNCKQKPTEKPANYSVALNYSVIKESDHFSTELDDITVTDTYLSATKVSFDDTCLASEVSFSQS
Method in brief: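 Following an 18 h incubation at 37 °C and a 2 h calcium dye load, TRHR-HEK293 cells were exposed to compound (5 min, room temperature) and challenged with TRH, 1 nM final.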

[9] = target: Thyrotropin-releasing hormone receptor (Homo sapiens) (UniProt P34981); experiment: qHTS assay to identify small molecule agonists of the thyrotropin-releasing hormone receptor (TRHR) signaling pathway (AID 1346891; calls by dose curve;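 further: HEK293 cells expressing TRHR with calcium dye readout; series mostly up to about 58 µM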)
Method in brief: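 Compounds were tested as agonists at 15 concentrations, in triplicate, on TRHR-Hek293 cells; calcium-sensitive dye fluorescence was recorded for 3 min following addition.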

[10] = Human pregnane X receptor (PXR) small molecule agonists, qHTS cell viability counter screen (AID 1346977); further: nearly all actives have a fitted effect of over 50% in size
Method in brief: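 Viability counter screen: CellTiter-Fluor signal in PXR-Luc HepG2 cells, 24hr compound exposure, 37C, 5% CO2.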

[11] = Caspase-3/7 induction in HepG2 cells by small molecules, qHTS assay (AID 1346978); further: nearly all actives have a fitted effect of over 15% in size
Method in brief: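 Caspase-3/7 induction was measured by Caspase-Glo 3/7 luminescence (30 min, room temperature) after a 17 hr compound exposure of wild-type HepG2 cells seeded at 2,000 per well and pre-incubated 5 hr.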

[12] = Caspase-3/7 induction in CHO-K1 cells by small molecules, qHTS cell viability counter screen (AID 1346979); further: nearly all actives have a fitted effect of over 35% in size
Method in brief: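 Viability readout by fluorescence (CellTiter-Fluor) on wild-type CHO-K1 cells exposed for 16hr at 37C and 5% CO2 to compounds delivered in DMSO; reagent incubated 1hr before reading.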

[13] = Caspase-3/7 induction in CHO-K1 cells by small molecules, qHTS assay (AID 1346980); further: nearly all actives have a fitted effect of over 15% in size
Method in brief: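 Luminescent Caspase-Glo 3/7 read (30min, room temperature) quantified apoptosis induction. Cells were wild-type CHO-K1, treated with compound for 17hr at 37 C and 5% CO2.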

[14] = Caspase-3/7 induction in HepG2 cells by small molecules, qHTS cell viability counter screen (AID 1346981); further: series mostly up to about 92 µM; nearly all actives have a fitted effect of over 30% in size
Method in brief: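 Viability determined by CellTiter-Fluor fluorescence in HepG2 wells also used for the luminescent Caspase-Glo 3/7 read. Compounds were present for 16 hr at 37 C, 5% CO2 before reagent addition.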

[15] = target: Nuclear receptor subfamily 1 group I member 2 (Homo sapiens) (UniProt O75469); experiment: Human pregnane X receptor (PXR) small molecule agonists, qHTS assay (AID 1346982); further: nearly all actives have a fitted effect of over 35% in size; further: potency means the concentration at half of the fitted maximal effect
Nuclear receptor subfamily 1 group I member 2 (Homo sapiens), sequence (O75469 whole entry, looked up): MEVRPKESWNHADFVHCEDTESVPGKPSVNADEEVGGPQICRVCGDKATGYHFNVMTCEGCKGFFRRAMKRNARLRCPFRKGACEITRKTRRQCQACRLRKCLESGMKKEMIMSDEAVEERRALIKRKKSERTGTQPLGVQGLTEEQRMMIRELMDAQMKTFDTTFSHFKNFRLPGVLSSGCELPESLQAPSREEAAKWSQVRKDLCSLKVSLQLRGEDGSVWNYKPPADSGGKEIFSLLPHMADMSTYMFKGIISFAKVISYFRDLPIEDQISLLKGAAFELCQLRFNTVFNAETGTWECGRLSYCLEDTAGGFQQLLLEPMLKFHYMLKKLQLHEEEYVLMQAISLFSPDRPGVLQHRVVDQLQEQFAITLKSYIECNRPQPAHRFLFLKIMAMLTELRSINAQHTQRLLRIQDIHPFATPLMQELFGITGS
Method in brief: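 Compound-induced hPXR transactivation of a CYP3A4 luciferase reporter was scored in HepG2 PXR-Luc cells over 24 hr at 37 C, 5% CO2, by luminescence.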

[16] = target: Nuclear receptor subfamily 1 group I member 2 (Rattus norvegicus) (UniProt Q9R1A7); experiment: Rat pregnane X receptor (rPXR) activation by small molecules, qHTS assay (AID 1346983); details: rPXR luciferase reporter cells, One-Glo luminescence, 24 h; max activation: hits give high values; further: nearly all actives have a fitted effect of over 20% in size; further: potency means the concentration at half of the fitted maximal effect
Nuclear receptor subfamily 1 group I member 2 (Rattus norvegicus), sequence (Q9R1A7 whole entry, looked up): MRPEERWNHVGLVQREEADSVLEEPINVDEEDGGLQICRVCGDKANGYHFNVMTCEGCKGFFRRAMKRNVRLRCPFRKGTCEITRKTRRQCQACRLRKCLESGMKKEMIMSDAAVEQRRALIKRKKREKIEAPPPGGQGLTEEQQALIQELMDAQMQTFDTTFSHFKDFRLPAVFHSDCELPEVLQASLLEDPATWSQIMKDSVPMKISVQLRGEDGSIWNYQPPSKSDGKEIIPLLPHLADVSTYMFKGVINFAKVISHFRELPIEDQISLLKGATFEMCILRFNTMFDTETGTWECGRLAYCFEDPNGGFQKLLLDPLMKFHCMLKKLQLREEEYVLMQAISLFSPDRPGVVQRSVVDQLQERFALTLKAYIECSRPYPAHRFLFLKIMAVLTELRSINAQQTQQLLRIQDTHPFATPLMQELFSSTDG
Method in brief: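 Luminescent readout (One-Glo luciferase, 30 min room temperature) followed 24 hr compound treatment at 37 C of rPXR cells plated 2,000 per well and preincubated 5hr; qHTS format with compounds delivered in DMSO.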

[17] = qHTS assay to identify small molecule agonists or antagonists of the thyroid stimulating hormone receptor (TSHR) signaling pathway - wild type cell line counter screen (AID 1259384; calls by dose curve)
Method in brief: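 Counter screen in untransfected Hek293: compounds (15-point titration, triplicate) plus phosphodiesterase inhibitor Ro20-1724 added after 18 h plating; 30 min RT. Intracellular cAMP via competitive d2/cryptate immunoassay, 1 h incubation.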

[18] = qHTS assay to identify small molecule agonists of the estrogen receptor alpha (ER-alpha) signaling pathway in the presence of an antagonist - cell viability counter screen (AID 1259386);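 further: series mostly up to about 92 µM; cells exposed to compounds for 22 h at 37 °C before the viability read; nearly all actives have a fitted effect of over 30% in size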
Method in brief: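 Viability counter screen using VM7Luc4E2 (full-length ER-alpha, four ERE-luciferase). The cells were treated with compounds alongside ICI-182,780 10.0nM for 22hr, and live-cell protease fluorescence was quantified with CellTiter-Fluor.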

[19] = qHTS assay to identify small molecule agonists of the progesterone receptor (PR) signaling pathway - cell viability counter screen (AID 1346799; calls by dose curve; further: nearly all actives have a fitted effect of over 45% in size)
Method in brief: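 In parallel with the beta-lactamase readout, cytotoxicity toward PR-UAS-bla HEK293T cells was measured by CellTiter-Glo luminescence following 16 hr compound incubation in 2% charcoal-stripped FBS medium.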
On the % scale 0 is the no-effect control and ±100 the full control effect.

C=CCN1CCc2nc(N)sc2CC1
inactive: outcome [1] | Potency [2] | Potency [3] | outcome [4] | outcome [5] | outcome [6] | outcome [7] | outcome [8] | Potency [9] | outcome [10] | outcome [11] | Potency [12] | outcome [13] | outcome [14] | Potency [15] | max activation [16] -4.96%

CCCCCC(=O)CC
inactive: outcome [17] | outcome [1] | outcome [18] | outcome [4] | outcome [5] | outcome [6] | outcome [7] | outcome [8] | Potency [9] | outcome [10] | outcome [11] | Potency [12] | outcome [13] | outcome [14] | Potency [15]

COc1ccc2cc(CCC(C)=O)ccc2c1
inactive: outcome [17] | outcome [18] | Potency [2] | outcome [4] | outcome [5] | outcome [6] | outcome [7] | outcome [10] | outcome [11] | Potency [12] | outcome [13] | outcome [14]
active: Potency [3] 13.3 µM | Potency [15] 10.6 µM | Potency [16] 8.91 µM

O=C1CC2(CCCC2)CC(=O)N1CCNCC1COc2ccccc2O1 (centres undefined)
active: Potency [15] 13.3 µM
inactive: outcome [1] | outcome [18] | Potency [2] | Potency [3] | outcome [4] | outcome [5] | outcome [8] | Potency [9] | outcome [10] | outcome [11] | Potency [12] | outcome [13] | outcome [14]

CC(C)(C)OC=O
inactive: outcome [17] | outcome [1] | outcome [18] | Potency [2] | Potency [19] | outcome [5] | outcome [7] | outcome [10] | outcome [11] | Potency [12] | outcome [13] | outcome [14] | Potency [15]

COc1cc(NS(=O)(=O)c2ccc(N)cc2)ncn1
inactive: outcome [1] | Potency [2] | Potency [3] | outcome [4] | Potency [19] | outcome [5] | outcome [7] | outcome [8] | Potency [9] | outcome [10] | outcome [11] | Potency [12] | outcome [13] | outcome [14] | max activation [16] -2.45%

COC(C)(C)CC(C)=O
inactive: outcome [18] | Potency [2] | outcome [4] | outcome [5] | outcome [6] | outcome [7] | outcome [8] | Potency [9] | outcome [10] | Potency [12] | outcome [13] | outcome [14] | Potency [15]

CC(C)OCCO
inactive: outcome [18] | Potency [3] | outcome [4] | outcome [5] | outcome [6] | outcome [7] | outcome [10] | outcome [11] | Potency [12] | outcome [13] | outcome [14] | Potency [15]

C=CC(=O)OCCOCCOCC
inactive: outcome [18] | Potency [2] | outcome [4] | Potency [19] | outcome [5] | outcome [6] | outcome [7] | outcome [10] | outcome [11] | outcome [13] | outcome [14] | Potency [15]

COc1ccc(Cl)cc1C
inactive: outcome [18] | Potency [2] | Potency [3] | outcome [4] | Potency [19] | outcome [5] | outcome [6] | outcome [7] | outcome [8] | Potency [9] | outcome [10] | Potency [12] | outcome [13] | outcome [14] | Potency [15]

CNC(=O)c1c(I)c(NC(C)=O)c(I)c(C(=O)O)c1I
inactive: outcome [18] | Potency [2] | Potency [3] | outcome [4] | Potency [19] | outcome [5] | outcome [7] | outcome [8] | Potency [9] | outcome [10] | outcome [11] | outcome [13] | outcome [14] | Potency [15]

NC(=O)CC[C@@H](N)C(=O)O
inactive: Potency [2] | Potency [3] | outcome [4] | Potency [19] | outcome [5] | outcome [7] | outcome [8] | Potency [9] | outcome [10] | outcome [11] | Potency [12] | outcome [13] | outcome [14] | max activation [16] 0.0386%

COC(=O)c1ccccc1Cl
inactive: outcome [18] | Potency [3] | outcome [4] | outcome [5] | outcome [6] | outcome [7] | outcome [8] | Potency [9] | outcome [10] | outcome [11] | Potency [12] | outcome [13] | outcome [14] | Potency [15]

COC(=O)c1cc(Cl)c(NC(C)=O)cc1OC
inactive: outcome [17] | outcome [1] | Potency [2] | Potency [3] | outcome [4] | outcome [5] | outcome [6] | outcome [7] | outcome [10] | outcome [11] | Potency [12] | outcome [13] | outcome [14] | Potency [15]

O=C(O)CCC(=O)Nc1ccc(S(=O)(=O)Nc2nccs2)cc1
inactive: outcome [18] | Potency [2] | Potency [3] | outcome [4] | Potency [19] | outcome [5] | outcome [6] | outcome [7] | outcome [8] | Potency [9] | outcome [10] | outcome [11] | Potency [12] | outcome [13] | outcome [14]

CC(C)CC(=O)N[C@H](C(=O)N[C@H](C(=O)N[C@@H](CC(C)C)[C@@H](O)CC(=O)N[C@@H](C)C(=O)N[C@@H](CC(C)C)[C@@H](O)CC(=O)O)C(C)C)C(C)C (Isovaleryl-VV[Sta]A[Sta]-OH)
inactive: outcome [17] | outcome [1] | outcome [4] | Potency [19] | outcome [5] | outcome [6] | outcome [8] | Potency [9] | outcome [10] | outcome [11] | Potency [12] | outcome [13] | outcome [14] | Potency [15] | max activation [16] -4.42%

N=C(N)N
inactive: outcome [17] | outcome [1] | Potency [2] | Potency [3] | outcome [4] | Potency [19] | outcome [6] | outcome [8] | Potency [9] | outcome [10] | outcome [11] | Potency [12] | outcome [13] | outcome [14] | Potency [15]

CC1(C)C(=O)C(C)(C)C1=O
inactive: Potency [2] | Potency [3] | outcome [4] | Potency [19] | outcome [5] | outcome [6] | outcome [7] | outcome [8] | Potency [9] | outcome [10] | outcome [11] | Potency [12] | outcome [13] | outcome [14] | Potency [15]

O=c1[nH]c(=O)c2cn[nH]c2[nH]1
inactive: outcome [18] | Potency [2] | Potency [3] | outcome [4] | Potency [19] | outcome [5] | outcome [7] | outcome [8] | Potency [9] | outcome [11] | Potency [12] | outcome [13] | outcome [14]
